From PubChem BioAssay (Tox21)
Unmarked numbers belong to inactive results. Inconclusive results are not listed. Entries that show only a call come without a potency. Activity calls are given as the source filed them. Unless noted, calls follow the shape of the dose curve; as a rule, active = well fitted curve in the direction sought with a large enough effect in the repeat runs; inconclusive = weak or mixed curves; inactive = no such curve, though single readings can be large; an effect the other way counts as inactive or inconclusive.

Key:
[1] = qHTS assay to identify small molecule antagonists of the estrogen related receptor (ERR) signaling pathway from Tox21 library - cell viability counter screen (AID 1224834); also: nearly all actives have a fitted effect of over 30% in size
Method in brief: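 ERR cells, 2,000/well; 6 h settle at 37 C/5% CO2; pin-tool compound transfer in DMSO; 17.5 h at 37 C; CellTiter-Fluor, 30 min; fluorescence intensity.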

[2] = target: Luciferin 4-monooxygenase (Photinus pyralis) (UniProt P08659); assay: qHTS assay to identify small molecule inhibitors of firefly luciferase (AID 1224835); also: nearly all actives have a fitted effect of over 25% in size
Method in brief: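 Inhibition of purified Photinus luciferase is measured by luminescence. Substrate levels (D-luciferin, ATP) sit at their KM values. Each compound is tested in a concentration series.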

[3] = qHTS assay to identify small molecule agonists of the constitutive androstane receptor (CAR) signaling pathway - cell viability counter screen (AID 1224836); also: nearly all actives have a fitted effect of over 45% in size
Method in brief: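 HepG2 cells stably carrying hCAR and a CYP2B6-2.2kb reporter were plated 4 h, then given compounds at 15 concentrations plus PK11195 (final 0.75 uM). After 23 h at 37 C, viability was read by CellTiter-Fluor fluorescence.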

[4] = qHTS assay to identify small molecule antagonists of the constitutive androstane receptor (CAR) signaling pathway - cell viability counter screen (AID 1224837); also: nearly all actives have a fitted effect of over 45% in size
Method in brief: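 Viability was measured with CellTiter-Fluor in a HepG2 line carrying stably transfected hCAR and a CYP2B6-2.2kb construct. Cells were exposed for 23 hr at 37 C to 15 compound concentrations with 50 nM CITCO as agonist.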

[5] = target: Nuclear receptor subfamily 1 group I member 3 (Homo sapiens) (UniProt Q14994); assay: qHTS assay to identify small molecule agonists of the constitutive androstane receptor (CAR) signaling pathway (AID 1224839); also: nearly all actives have a fitted effect of over 15% in size
Method in brief: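 HepG2 cells stably expressing hCAR and a CYP2B6-2.2kb luciferase reporter were treated with compounds at 15 concentrations plus 0.75 uM PK11195 (final) for 24 h at 37 C; luminescence was read after ONE-Glo addition.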

[6] = qHTS assay to identify small molecule antagonists of the estrogen related receptor signaling pathway with the pleiotropic PPARgamma coactivator (PGC) from Tox21 10K library - cell viability counter screen (AID 1224840; active = well fitted cell-killing curve with a large enough effect in the repeat runs, not every such curve was filed as active; also: nearly all actives have a fitted effect of over 40% in size)
Method in brief: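 Multiplexed viability counter screen in the PGC/ERR cell line: cells treated with DMSO-dissolved compounds for 17.5 hours at 37 C, then viability measured as CellTiter-Fluor fluorescence.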

[7] = qHTS assay to identify small molecule agonists of the estrogen related receptor signaling pathway with the pleiotropic PPARgamma coactivator (PGC) from Tox21 10K library (AID 1224842); also: nearly all actives have a fitted effect of over 15% in size
Method in brief: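 Luminescence from One-Glo (30 min, room temperature) measured after PGC/ERR cells had 18 h at 37 C with pinned compound (23 nL in DMSO). Cells had been seeded at 2,000 per well and pre-incubated 6 h.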

[8] = target: Thyrotropin receptor (Homo sapiens) (UniProt P16473); assay: qHTS assay to identify small molecule agonists of the thyroid stimulating hormone receptor (TSHR) signaling pathway (AID 1224843; calls by dose curve; also: nearly all actives have a fitted effect of over 45% in size; also: potency is read from the fitted curve at half-maximal effect)
Method in brief: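 A cell-based cAMP HTRF format was run in TSHR-transfected HEK293 cells, 800 per well. Treatment: 30 min, room temperature. Detection: 1 h with labelled cAMP and anti-cAMP cryptate. Concentration-response over 15 points, three replicates.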

[9] = qHTS assay to identify small molecule agonists of the hypoxia (HIF-1) signaling pathway - cell viability counter screen (AID 1224844; calls by dose curve; also: nearly all actives have a fitted effect of over 50% in size)
Method in brief: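 Cytotoxicity was measured in parallel with the HRE-driven beta-lactamase readout: after 17 hrs of compound exposure at 37C, HRE-bla ME-180 cells received CellTiter-Glo and luminescence was recorded 30 min later.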

[10] = qHTS assay to identify small molecule agonists of H2AX (AID 1224845; active = well fitted activation curve with a large enough effect in the signal ratio in the repeat runs, not every such curve was filed as active; the % refers to the signal ratio)
Method in brief: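 Phospho-H2AX Ser139 measured by HTRF (ex 320 nm; em 665 and 620 nm) after 24 hr antibody incubation. Compounds, 15 concentrations, 0.76% DMSO, were applied to CHO-K1 cells for 3hr at 37C before lysis.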

[11] = qHTS assay to identify small molecule agonists of H2AX - cell viability counter screen (AID 1224847; calls by dose curve; also: top concentration of the series differs between compounds; nearly all actives have a fitted effect of over 30% in size)
Method in brief: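 Wild-type CHO-K1 cells (10% FBS medium) were plated overnight at 37C, exposed to compounds at 15 concentrations for 3 hr at 37C (0.76% DMSO final), and viability was read as CellTiter-Glo luminescence after 30 min at room temperature.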

[12] = qHTS assay to identify small molecule agonists of the estrogen related receptor (ERR) signaling pathway from Tox21 library (AID 1224849; calls by dose curve; also: nearly all actives have a fitted effect of over 15% in size); settings: ERR reporter cell line, ONE-Glo luciferase, 18 h; at 92.4 µM (top of the series) unless noted
Method in brief: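 Cells carrying the ERR reporter were plated and allowed to settle for 6 h, exposed to library compounds for 18 h at 37 C, then lysed with ONE-Glo and luminescence measured.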

[13] = qHTS RealTime-Glo MT Cell Viability Assay in HepG2 cells - 24 hour (AID 1224867); also: nearly all actives have a fitted effect of over 50% in size
Method in brief: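 HepG2 cells (600/well) were dispensed with RealTime-Glo reagents, incubated 5 h at 37 °C, then treated with compounds in DMSO for up to 40 h. Nonlytic NanoLuc luminescence reflecting viable cells was read at each stated time point.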

[14] = qHTS RealTime-Glo MT Cell Viability Assay in HEK293 cells - 32 hour (AID 1224868); also: top concentration of the series differs between compounds; nearly all actives have a fitted effect of over 50% in size
Method in brief: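 HEK293 cells seeded with NanoLuc/prosubstrate reagent, rested 5 h at 37 C, then dosed and kept at 37 C up to 40 h. Nonlytic real-time luminescence from viable cells read at 0, 8, 16, 24, 32 and 40 h.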

[15] = A CellTox Green Cytotoxicity Assay to monitor cytotoxicity in HEK293 cells - 0 hour (AID 1224869); also: nearly all actives have a fitted effect of over 50% in size
Method in brief: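 Cells (HEK293, 600/well) and dye reagent are dispensed together. After 5 h at 37 C, 23 nL compound is pinned in. Plates stay at 37 C for 40 h with fluorescence read at 0h, 8h, 16h, 24h, 32h and 40h.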

[16] = qHTS RealTime-Glo MT Cell Viability Assay in HepG2 cells - 40 hour (AID 1224870); also: nearly all actives have a fitted effect of over 50% in size
Method in brief: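 Real-time viability: cells seeded at 600 per well together with NanoLuc and cell-permeant prosubstrate, compounds added after 5 h incubation. Luminescence tracked at 0, 8, 16, 24, 32 and 40 h of exposure.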

[17] = qHTS assay to identify small molecule agonists of the hypoxia (HIF-1) signaling pathway (AID 1224846; active = well fitted activation curve with a large enough effect in the signal ratio in the repeat runs, not every such curve was filed as active; the % refers to the signal ratio)
Method in brief: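 Compounds from the Tox21 10K library, dissolved in DMSO, are tested for induction of a hypoxia response element–controlled beta-lactamase reporter in ME-180 cells. Exposure lasts 17 hrs at 37C after a 5 hr settling period, followed by CCF4-AM FRET substrate.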

[18] = qHTS assay to identify small molecule antagonists of the estrogen related receptor signaling pathway with the pleiotropic PPARgamma coactivator (PGC) from Tox21 10K library (AID 1224841; call rule not given here)
Method in brief: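 Steps: plate 2,000 PGC/ERR cells per well; incubate 6 h at 37 C with 5% CO2; transfer compounds from DMSO stocks by pin tool; incubate 18 h at 37 C; add One-Glo; measure luminescence 30 min later.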

[19] = qHTS assay to identify small molecule antagonists of the estrogen related receptor (ERR) signaling pathway from Tox21 library (AID 1224848); also: nearly all actives have a fitted effect of over 50% in size
Method in brief: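 ERR cell line, 2,000 cells/well. 6 h settle, then compound (DMSO) added; 18 h at 37 C; ONE-Glo luminescence after 30 min RT.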

[20] = target: Nuclear receptor subfamily 1 group I member 3 (Homo sapiens) (UniProt Q14994); assay: qHTS assay to identify small molecule antagonists of the constitutive androstane receptor (CAR) signaling pathway (AID 1224838); also: nearly all actives have a fitted effect of over 40% in size
Method in brief: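 Antagonist mode used CITCO at a final 50 nM to activate CAR in human hepatoma HepG2 cells carrying stable hCAR and a 2.2 kb CYP2B6 promoter-luciferase construct. Compounds were tested at 15 concentrations over 24 h, with luminescence as the end point.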

Sequence of Thyrotropin receptor (Homo sapiens) (P16473 whole entry, looked up): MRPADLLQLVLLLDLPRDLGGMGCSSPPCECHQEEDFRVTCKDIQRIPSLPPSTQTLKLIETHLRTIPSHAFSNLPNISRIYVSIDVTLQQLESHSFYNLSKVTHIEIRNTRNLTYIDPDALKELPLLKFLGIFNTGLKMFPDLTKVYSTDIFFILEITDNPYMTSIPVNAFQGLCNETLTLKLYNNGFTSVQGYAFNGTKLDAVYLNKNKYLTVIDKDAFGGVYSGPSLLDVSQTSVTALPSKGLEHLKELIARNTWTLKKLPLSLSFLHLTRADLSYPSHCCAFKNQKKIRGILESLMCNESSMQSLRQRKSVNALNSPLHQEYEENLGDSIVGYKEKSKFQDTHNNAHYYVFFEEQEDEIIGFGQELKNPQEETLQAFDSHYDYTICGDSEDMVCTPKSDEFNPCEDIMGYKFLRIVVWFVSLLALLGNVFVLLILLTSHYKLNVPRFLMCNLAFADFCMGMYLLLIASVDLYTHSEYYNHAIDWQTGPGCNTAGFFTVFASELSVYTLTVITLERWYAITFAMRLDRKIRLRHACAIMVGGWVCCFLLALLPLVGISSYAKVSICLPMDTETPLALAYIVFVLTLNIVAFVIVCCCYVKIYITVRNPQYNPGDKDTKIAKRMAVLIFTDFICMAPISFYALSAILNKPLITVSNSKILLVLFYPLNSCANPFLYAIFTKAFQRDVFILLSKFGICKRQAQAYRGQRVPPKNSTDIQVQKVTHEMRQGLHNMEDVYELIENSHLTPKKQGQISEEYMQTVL
Sequence of Nuclear receptor subfamily 1 group I member 3 (Homo sapiens) (Q14994 whole entry, looked up): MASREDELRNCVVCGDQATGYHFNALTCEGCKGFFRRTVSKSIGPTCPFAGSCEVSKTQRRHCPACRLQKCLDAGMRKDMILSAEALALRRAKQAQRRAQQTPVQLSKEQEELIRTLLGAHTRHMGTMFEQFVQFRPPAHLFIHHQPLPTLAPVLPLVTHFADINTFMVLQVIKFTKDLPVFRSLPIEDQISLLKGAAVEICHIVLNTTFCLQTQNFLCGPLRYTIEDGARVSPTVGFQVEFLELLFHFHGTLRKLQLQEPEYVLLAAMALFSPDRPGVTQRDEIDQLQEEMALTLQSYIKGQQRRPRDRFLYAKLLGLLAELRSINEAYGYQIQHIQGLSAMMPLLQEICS
Sequence of Luciferin 4-monooxygenase (Photinus pyralis) (P08659 whole entry, looked up): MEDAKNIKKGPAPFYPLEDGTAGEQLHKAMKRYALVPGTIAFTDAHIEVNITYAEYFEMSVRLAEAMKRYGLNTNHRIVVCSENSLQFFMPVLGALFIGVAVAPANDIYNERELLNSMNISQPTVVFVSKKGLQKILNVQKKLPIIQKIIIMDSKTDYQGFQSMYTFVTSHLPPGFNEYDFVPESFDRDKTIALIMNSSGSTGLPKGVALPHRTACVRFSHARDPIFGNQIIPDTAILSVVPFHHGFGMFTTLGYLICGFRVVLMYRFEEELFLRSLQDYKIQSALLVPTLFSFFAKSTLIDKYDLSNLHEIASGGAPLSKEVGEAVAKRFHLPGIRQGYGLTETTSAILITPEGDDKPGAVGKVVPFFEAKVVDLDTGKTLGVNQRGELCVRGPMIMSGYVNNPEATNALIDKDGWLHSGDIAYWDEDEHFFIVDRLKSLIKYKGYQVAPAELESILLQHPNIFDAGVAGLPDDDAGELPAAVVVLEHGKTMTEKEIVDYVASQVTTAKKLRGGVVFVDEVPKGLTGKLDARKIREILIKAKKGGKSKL

Row | Structure (SMILES) | Potency [1] | Potency [2] | Potency [3] | Potency [4] | Potency [5] | Potency [6] | Potency [7] | Potency [8] | Potency [9] | Potency [10] | Potency [11] | activity change, positive = activation [12] | Potency [13] | Potency [14] | Potency [15] | Potency [16] | outcome [17] | Potency [18] | Potency [19] | Potency [20]
1 | CNCC[C@@H](Oc1ccccc1C)c1ccccc1 | inactive | inactive | inactive | inactive | inactive | inactive | inactive | inactive | inactive | inactive | inactive | -15.2% [at 42.5 µM] | inactive | inactive | inactive | inactive | – | – | – | –
2 | CC(=O)Nc1ccc(/C=N/NC(N)=S)cc1 | inactive | inactive | inactive | inactive | inactive | inactive | – | inactive | inactive | – | inactive | – | inactive | inactive | inactive | inactive | inactive | – | – | –
3 | C1=Cc2ccccc2C1 | inactive | inactive | inactive | inactive | – | inactive | inactive | – | inactive | inactive | inactive | 2.75% | inactive | – | inactive | inactive | inactive | inactive | inactive | –
4 | CN(C)C/C=C(/c1ccc(Br)cc1)c1cccnc1 | inactive | inactive | inactive | inactive | – | inactive | – | inactive | inactive | inactive | inactive | – | inactive | inactive | inactive | inactive | – | – | – | –
5 | O=C(O)[C@@H]1[C@H]2C[C@H]3c4[nH]c5ccccc5c4CCN3C[C@@H]2CC[C@@H]1O | inactive | inactive | – | inactive | inactive | – | – | inactive | inactive | inactive | – | 1.64% [at 42.5 µM] | inactive | – | inactive | inactive | inactive | inactive | inactive | inactive
6 | CN(C(=O)CCCOc1ccc2[nH]c(=O)ccc2c1)C1CCCCC1 | inactive | inactive | – | inactive | – | inactive | inactive | 335 nM (active) | inactive | – | inactive | -12.9% [at 42.5 µM] | inactive | – | inactive | inactive | – | inactive | – | inactive
